Assay results as given in PubChem BioAssay (NCI).
Compounds without any hit were thinned out: in the full panel of roughly 79,000, 15% have a hit. Values without a mark were called inactive. Calls of active or inactive are those of the source. Rule as the data show it: active = growth inhibition above about 70%; inactive = the rest.

Experiment: NCI Yeast Anticancer Drug Screen. Data for the rad50 strain (AID 155);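 also: 0% = growth of vehicle-only cultures of the same strain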
Details: S. cerevisiae rad50 strain growth inhibition; at 5.0 µM (retest, dose inferred, filed as 0.5); stronger effect = higher value
Outline: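 Genetically altered yeast (DNA repair pathway); compound treatment; growth inhibition vs vehicle ctrl.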

For `CC(C)c1ccc2c(c1)CC[C@@H]1[C@](C)(CO)CCC[C@]21C`, which growth inhibition is on record?
Its growth inhibition is 4%.

Which growth inhibition does the source give for `O=c1c2ccccc2ncn1Cc1ccccc1[N+](=O)[O-]` here?
Its growth inhibition is -2%.

Which growth inhibition does the source give for `O=C(NO)C(=O)Nc1cc(Cl)ccc1Cl` here?
The growth inhibition was 7%.

With `CCCCCCCCCCCCOC(=O)C[n+]1cccc(C(=O)Nc2ccccc2)c1` as the compound, how does the growth inhibition read?
The growth inhibition was 96% (active).

For `O=C1C=CC(=O)c2ccc(=O)ccc21`, which growth inhibition is on record?
The growth inhibition was 38%.

Which growth inhibition does the source give for `Cn1c(=O)nc2n(-c3ccc(Cl)cc3)c3cc(Cl)ccc3nc-2c1=O` here?
Its growth inhibition is 7%.

Which growth inhibition does the source give for `Clc1ccc(CN2COc3c(ccc4ccccc34)C2)cc1` here?
The growth inhibition was 10%.

With `C1CCN(c2nc(N3CCOCC3)c3[nH]c(N4CCCCC4)nc3n2)CC1` as the compound, how does the growth inhibition read?
Its growth inhibition is 1%.

Which growth inhibition does the source give for `O=C1c2ccccc2-c2cc([N+](=O)[O-])c([N+](=O)[O-])cc21` here?
Its growth inhibition is 16%.

With `CCC[CH2][Sn]([CH2]CCC)([O]C(=O)Cc1ccc(F)cc1)[O]C(=O)Cc1ccc(F)cc1` as the compound, how does the growth inhibition read?
The growth inhibition was 27%.

For `ClCc1ccc2oc3ccccc3c2c1`, which growth inhibition is on record?
The growth inhibition was -5%.

With `O=C1Oc2ccccc2C(=O)/C1=C/N1C(=O)/C(=C/c2ccc([N+](=O)[O-])cc2)SC1=S` as the compound, how does the growth inhibition read?
The growth inhibition was 2%.

For `COC1=CC(=O)c2ncc(Cl)cc2C1=O`, which growth inhibition is on record?
Its growth inhibition is -4%.

Which growth inhibition does the source give for `CN(C)c1ccc(C(c2ccc(N(C)C)cc2)c2ccc3c(c2)OCO3)cc1` here?
Its growth inhibition is 98% (active).

With `CC(C)(C)OC(=O)CSC#N` as the compound, how does the growth inhibition read?
Its growth inhibition is 11%.

With `CN=c1ss/c(=N\C(=S)N(C)C)n1-c1ccccc1` as the compound, how does the growth inhibition read?
Its growth inhibition is -10%.

Which growth inhibition does the source give for `CCCCCCCCCCCCCCCBr` here?
Its growth inhibition is -27%.

For `O=c1c2ccccc2[nH]c2c1[nH]c1ccccc12`, which growth inhibition is on record?
Its growth inhibition is 10%.

For `COc1cc(/C=C/c2cc[n+](C)cc2)ccc1O`, which growth inhibition is on record?
The growth inhibition was -11%.

Which growth inhibition does the source give for `COc1cc(C2c3cc4c(cc3C(OC3CCCCO3)C3COC(=O)C23)OCO4)cc(OC)c1OC` (centres undefined) here?
Its growth inhibition is -2%.

With `O=S(=O)(N/N=C/c1ccc(Cl)cc1Cl)c1ccccc1` as the compound, how does the growth inhibition read?
The growth inhibition was -20%.

For `Cc1ccc(C(=O)/C(Cl)=N/O)cc1`, which growth inhibition is on record?
The growth inhibition was 32%.

With `Cc1ccnc(NS(=O)(=O)c2ccc(N=Cc3c4ccccc4nc4cc(Cl)ccc34)cc2)n1` as the compound, how does the growth inhibition read?
Its growth inhibition is 58%.

Which growth inhibition does the source give for `COc1cc(CCN=Cc2cc(Cl)cc(Cl)c2O)c([N+](=O)[O-])cc1OC` here?
The growth inhibition was 60%.

Which growth inhibition does the source give for `COc1ccc(C(C)c2cc3c(cc2OC/C(C)=N/NC(N)=O)OCO3)cc1` (centres undefined) here?
The growth inhibition was 61%.

With `C/C(CCC1CCc2ccccc2C1)=N\NC(N)=O` (centres undefined) as the compound, how does the growth inhibition read?
Its growth inhibition is -11%.

For `Cc1nc(C(N)=S)sc1C(=O)CC(=O)C(=O)Nc1nc2ccccc2[nH]1`, which growth inhibition is on record?
The growth inhibition was 10%.

Which growth inhibition does the source give for `Clc1ccc([O][In]([O]c2ccc(Cl)cn2)[O]c2ccc(Cl)cn2)nc1` here?
Its growth inhibition is 1%.

With `Cc1ccc(S(=O)(=O)C(=S)Sc2ccccc2)cc1` as the compound, how does the growth inhibition read?
The growth inhibition was 6%.

Which growth inhibition does the source give for `Fc1ccc2[nH]ccc2c1` here?
The growth inhibition was 9%.

For `C(=C/c1ccccc1)/C=N/Nc1ccccc1`, which growth inhibition is on record?
Its growth inhibition is -139%.

Which growth inhibition does the source give for `O=S1(=O)CC2C1C1(Cl)OC2(Cl)c2ccccc21` (centres undefined) here?
Its growth inhibition is 2%.

For `CCCNC(=O)C(=O)NNc1ccccc1`, which growth inhibition is on record?
The growth inhibition was 7%.

For `C/C(=N/O)c1cccc(C(F)(F)F)c1`, which growth inhibition is on record?
Its growth inhibition is -150%.

With `COC1=CC(=O)c2c(O)c3c(c(O)c2C1=O)OC1(Oc2c(cc4cc(C)oc(=O)c4c2O)CC1O)C3O` (centres undefined) as the compound, how does the growth inhibition read?
Its growth inhibition is 96% (active).

With `CC(C)C1/C(=N/O)CC(c2ccccc2)N(N=O)C1c1ccccc1` (centres undefined) as the compound, how does the growth inhibition read?
The growth inhibition was 10%.

With `Cc1c(N)nc(C2CC(=O)N2CC(N)C(N)=O)nc1C(=O)NC(C(=O)NC(C)C(O)C(C)C(=O)NC(C(=O)NCCc1nc(-c2nc(C(=O)NCCCNC3CCCC3)cs2)cs1)C(C)O)C(OC1OC(CO)C(O)C(O)C1OC1OC(CO)C(O)C(OC(N)=O)C1O)c1cnc[nH]1` (centres undefined) as the compound, how does the growth inhibition read?
The growth inhibition was 98% (active).

Which growth inhibition does the source give for `CCOC(=O)C1(Br)CCN(S(=O)(=O)c2ccc(C)cc2)c2ccccc2C1=O` (centres undefined) here?
Its growth inhibition is 1%.

With `O=C(C[n+]1ccccc1)c1ccc2ccc3ccc(Cl)cc3c2c1` as the compound, how does the growth inhibition read?
Its growth inhibition is 4%.
